Rows were chosen to be rich in hits. Some 19% of all compounds tested hit in one or more screens of this group.
TDP1 block – qHTS Assay for Inhibitors of Tyrosyl-DNA Phosphodiesterase (TDP1); Tyrosyl-DNA phosphodiesterase 1 (Homo sapiens), Q9NUW8; recombinant TDP1, AlphaScreen DNA substrate cleavage; Potency, µM (series often up to 130 µM), most hits filed as inhibitors; 350,000 compounds, 0.28% hits; AID 485290, 2010; further: nearly all actives have a fitted effect of over 40% in size
Target sequence (Q9NUW8 whole entry, looked up): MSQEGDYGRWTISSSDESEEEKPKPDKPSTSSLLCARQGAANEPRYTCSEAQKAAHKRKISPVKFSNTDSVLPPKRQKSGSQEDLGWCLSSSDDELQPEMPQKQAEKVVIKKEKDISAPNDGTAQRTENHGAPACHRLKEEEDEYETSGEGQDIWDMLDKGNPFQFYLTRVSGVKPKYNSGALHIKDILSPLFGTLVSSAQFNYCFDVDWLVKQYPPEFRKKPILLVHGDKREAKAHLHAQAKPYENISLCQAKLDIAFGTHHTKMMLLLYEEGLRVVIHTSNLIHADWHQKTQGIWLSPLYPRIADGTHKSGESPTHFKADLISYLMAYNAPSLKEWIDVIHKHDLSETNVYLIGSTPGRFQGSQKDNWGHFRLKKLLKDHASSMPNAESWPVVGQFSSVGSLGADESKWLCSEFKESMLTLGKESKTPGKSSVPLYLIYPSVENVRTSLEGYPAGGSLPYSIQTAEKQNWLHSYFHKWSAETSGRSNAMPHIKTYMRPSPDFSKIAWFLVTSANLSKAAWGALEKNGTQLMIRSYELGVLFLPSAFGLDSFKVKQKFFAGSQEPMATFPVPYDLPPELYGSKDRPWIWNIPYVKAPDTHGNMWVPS
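Steps: enzyme plus compound, 15 min RT; add biotin/phosphotyrosine-FITC oligonucleotide (15 nM final), react 5 min; add donor/acceptor beads (10 ug/ml final), 10 min; read AlphaScreen. Tdp1 at 1 nM final.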
TGFb inhibitor – qHTS for Inhibitors of TGF-b | HepG2 CAGA-GFP TGF-b/SMAD3 reporter, GFP fluorescence, 18 h; TGF-beta stimulated, 500 pg/mL final | Potency, µM (titrated, usually from 46.1 µM), hits mostly inhibitors | 410,000 compounds, 1.2% hits | AID 588855, 2011; further: nearly all actives have a fitted effect of over 65% in size
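Read-out: total well GFP (ex488/em500-530) summed from mean per-cell fluorescence. Cells: HEPG2 CAGA-GFP, 1% FBS DMEM, 18 h at 37 degrees C with 500 pg/mL final TGF-beta. Unstimulated wells served as the full-inhibition control; stimulated DMSO wells = 0%.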
HepG2 viability – qHTS for Inhibitors of TGF-b: Cytotox Counterscreen; HepG2 CAGA-GFP viability, ATP luminescence, 18 h; Potency, µM (titrated, usually from 46.1 µM), usual class: cytotoxic; 410,000 compounds, 0.76% hits; AID 588856, 2011
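CellTiter-Glo luminescence gave cytotoxicity after 18 hours at 37 degrees C. The cells were HepG2 CAGA-GFP in 1% FBS DMEM, stimulated with 500 pg/mL TGF-beta after compound addition. %Activity was normalised to no-cell wells (complete cell-killing) and DMSO (no toxicity), and curves were fitted and classified.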
TDP1 cell CPT – qHTS for Inhibitors of human tyrosyl-DNA phosphodiesterase 1 (TDP1): qHTS in cells in presence of CPT | Potency, µM (titrated, usually from 46.2 µM), actives largely listed as inhibitors | chicken DT40 Tdp1-/-;hTDP1 cells + 20 nM CPT, ATP luminescence, 48 h | 420,000 compounds, 12% hits; further: nearly all actives have a fitted effect of over 55% in size
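Chicken DT40 Tdp1-/- cells complemented with human TDP1, 400 cells/well, exposed to compounds plus 20 nM camptothecin for at least 48 h at 37 C; viability read as ATP content by CellTiter-Glo luminescence.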
IL1B secr inh – qHTS for Inhibitors of Inflammasome Signaling: IL-1-beta AlphaLISA Primary Screen | 360,000 compounds, 4.7% hits | THP-1 LPS/ATP IL-1B secretion, AlphaLISA, 16 h; stronger effect = lower value | activity change, % at 57.5 µM; in the data active means activity change below about -50%; inconclusive means mostly about -30% to -49%
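Secreted IL-1B measured by AlphaLISA bead assay after 16 h compound exposure of THP-1 cells; compounds (final up to 57.5 uM) added 1 h before LPS (250 ng/mL) and ATP (1.25 mM) stimulation; lower signal means less secretion.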
DT40 TDP1 no CPT – qHTS for Inhibitors of human tyrosyl-DNA phosphodiesterase 1 (TDP1): qHTS in cells in absence of CPT; DT40 Tdp1-/- hTDP1 cells, no CPT, ATP luminescence, 48 h; Potency, µM (titrated, usually from 46.2 µM), hits mostly inhibitors; 420,000 compounds, 15% hits; AID 686978, 2013; further: nearly all actives have a fitted effect of over 55% in size
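Chicken DT40 Tdp1-/- cells stably complemented with human TDP1 were seeded at 400 cells/well with DMSO in place of 20 nM camptothecin. After compound pinning, cells grew at least 48 hr at 37 °C; viability read by CellTiter-Glo luminescence.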
Numbers stand for hits; – = inactive; ? = inconclusive; · = no result shown; [ ] = another dose, or the depositor's remark. Unless noted, the call rests on the fitted dose curve; in most records, active means well fitted curve in the direction sought with a large enough effect; inconclusive means small, poorly fitted or top-dose-only effect, or another doubt; inactive means no such curve, though single readings can be large; an effect the other way counts as inactive or inconclusive.

SMILES	TDP1 block	TGFb inhibitor	HepG2 viability	TDP1 cell CPT	IL1B secr inh	DT40 TDP1 no CPT
Cc1ccc(CNC(=O)c2c(-c3ccc(F)cc3F)noc2C)o1	–	–	–	–	·	–
CC(=O)c1ccccc1OC(=O)COc1ccc([N+](=O)[O-])cc1	·	–	–	–	–	–
CCCC(C(=O)NCc1cccc(Cl)c1)N1Cc2ccccc2C1=O (centres undefined)	–	–	–	?	·	11.6µM
COc1ccc(-c2cc(C(F)(F)F)nc(SCCC(=O)Nc3ccc(F)cc3F)n2)cc1	–	–	–	?	·	?
CC(=O)c1c(N2CCN(Cc3ccccc3)CC2)nc(=S)n(-c2ccccc2)c1C	–	–	–	?	–	23µM
CCOC(=O)c1[nH]c2c(c1Cc1ccccc1OC)C(=O)CC(c1ccccc1)C2 (centres undefined)	–	–	–	?	·	?
Cc1nnc(SCc2nc(-c3ccc(Cl)cc3)no2)n1-c1ccc(F)cc1	–	–	–	?	·	25.9µM
CNS(=O)(=O)c1cnccc1N1CCN(c2cccc(Cl)c2)CC1	–	–	–	–	–	?
CCCCN(CC)CCNC(=O)C1CCN(c2nnc(C)c3c(C)n(-c4ccc(C)cc4)nc23)CC1	–	–	–	?	·	21µM
CCN(CC)CCOC(=O)c1ccc(N/C=C(/C#N)c2nc(-c3cccc(OC)c3)cs2)cc1	·	–	–	–	·	–
O=S(=O)(NCCN1CCOCC1)c1ccc(F)c(Cl)c1	·	–	–	18.4µM	–	16.4µM
O=c1c(-c2ccccc2)c[nH]n1-c1cccc([N+](=O)[O-])c1	–	–	–	–	–	?
Cc1ccc(-n2nnnc2SCC(=O)Nc2cccnc2Cl)cc1	–	–	–	–	–	?
CN(Cc1cnn(-c2ccccc2)c1)C(=O)c1cccc(S(=O)(=O)N(C)c2ccccc2)c1	·	–	–	18µM	–	16µM
O=C(NCC1CCCO1)c1cc2ccccc2[nH]1 (centres undefined)	–	–	–	–	–	?
Cc1ccc(NC(=O)C2CCN(C(=O)c3cnn(-c4ccccc4)c3-n3cccc3)CC2)cc1C	–	?	–	18.4µM	·	?
CCO[C@H]1c2c(ccc3ccc(=O)oc23)OC(C)(C)[C@H]1O	–	–	–	–	–	–
O=C(Nc1ccc(C(=O)N2CCN(c3ccc(Cl)cc3)CC2)cc1)C1=CSCCO1	–	–	–	–	–	?
COC(=O)[C@@]12CCCCN1[C@H](c1ccc(SC3CCCCC3)cc1)[C@H]1C(=O)N(C)C(=O)[C@H]12	–	?	–	?	–	16µM
COc1cc2c(Cc3c4c5c(cc(OC)c(OC)c5c5c(OC)c(OC)ccc35)CCN4C)c3c4c(cc(OC)c(OC)c4c2cc1OC)CCN3C	–	·	·	–	·	–
COc1ccc(N2CCN(C(=O)CCc3c(C)nc4cc(-c5ccc(Cl)cc5)nn4c3C)CC2)cc1	–	–	–	–	·	–
COc1ccc(OC)c(CNC(=O)c2cc3c(=O)oc4ccc(C)cc4c3s2)c1	–	–	–	?	·	?
CCC1CN(Cc2cn[nH]c2-c2ccccc2)Cc2cc(OC)ccc2O1 (centres undefined)	·	·	·	–[9.04 µM]	·	18µM
Cc1cc(C)c(NC(=O)CSc2ccc(-c3cccnc3)nn2)c(C)c1	–	–	–	–	–	–
O=C(COc1ccc(Cl)cc1)Nc1sc2c(c1C(=O)Nc1cccc(Cl)c1)CCCC2	–[12.3 µM]	–	–	18µM	·	7.3µM
SMILES	TDP1 block	TGFb inhibitor	HepG2 viability	TDP1 cell CPT	IL1B secr inh	DT40 TDP1 no CPT
COc1cc(/C=C2/SC(=O)N(Cc3ccccc3)C2=O)ccc1OCc1ccncc1	–	–	–	16.4µM	?	11.6µM
O=C(Nc1cccc2c1CCCC2)c1cc(C2CCCCN2C(=O)CCCc2ccccc2)on1 (centres undefined)	·	–	–	16µM	–	?
CCOc1ccccc1NC(=O)c1cn(C2CCCC2)c(=O)c2c1c1ccccc1n2C	–	–	–	13µM	·	9.2µM
CCN(CC(=O)Nc1c(F)cccc1F)C(=O)c1nc2nc(C)cc(C)n2n1	–	–	–	–	–	–
COc1cnc(N(C)C)nc1Sc1ccc(Cl)cc1	–	–	–	–	–	–
O=C(CN1CCN(Cc2ccc(Cl)cc2)C1=O)NCCCN1CCOCC1	–	–	–	–	–	–
COc1cc(/C=C/C(=O)OCC(=O)NCc2ccc(F)cc2)ccc1O	–	–	–	2.59µM	–	2.31µM
N#CC(c1nc2ccccc2nc1N1CCCC1)S(=O)(=O)c1ccccc1 (centres undefined)	–	–	–	–	–	–
CCC(C)c1ccccc1N1CC(C(=O)Nc2ccc(S(=O)(=O)N3CCOCC3)cc2)CC1=O (centres undefined)	–[0.505 µM]	–	–	23µM	–	23µM
Cc1ccccc1Nc1c(-c2ccccn2)nc2c(C)cccn12	–	–	–	?	–	?
COc1cc(OC)cc(C(=O)Nc2ccc(-n3cnnn3)c(C)c2)c1	–	–	–	–	-67.5	?
Cn1c(-c2ccc(F)cc2)cnc1NCc1ccc(C#N)cc1	–	–	–	?	–	16µM
COc1cccc2sc(N(CCCN(C)C)C(=O)c3ccc(S(=O)(=O)N4CCc5ccccc5C4)cc3)nc12	–	?	–	14.6µM	-97.2	10.3µM
CC1c2cc3c(cc2CCN1C(=O)c1cccc(Cl)c1)OCCCO3 (centres undefined)	–	?	–	7.3µM	–	6.5µM
O=C(NCC(c1ccco1)N1CCN(c2ccccc2)CC1)C(=O)NC1CCCCC1 (centres undefined)	·	–	–	–	–	–
CC(=O)N1c2nc(C(C)C)nn2C2(CCCCC2)[C@@H]2CCCC[C@@H]21	–	–	–	4.11µM	·	1.84µM
CCOC(=O)c1ccc(Nc2ncnc3c2cnn3-c2cccc(Cl)c2)cc1	–	–	–	–	·	?

Bioassay records deposited in PubChem by National Center for Advancing Translational Sciences (NCATS).
